From PubChem BioAssay
ELG1 DNA repair: blocks ELG1-dependent DNA repair in HEK293T cells. 2.3% of 330,000 active. HEK293T ELG1-luciferase reporter, luminescence, 16 h; DNA damage induced by 5-fluorouridine. Potency, µM (highest dose often 46.1 µM), usual class: inhibitors. AID 504467; further: nearly all actives have a fitted effect of over 55% in size
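In this reporter screen, reduction of luminescence relative to DMSO vehicle indicated activity. Compounds and 5-fluorouridine were added together to 2,000 cells per well, incubated for 16 hr at 37 °C, then developed with ONE-Glo.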
ELG1 genotox: induces genotoxicity in HEK293T cells with luciferase-tagged ELG1 | AID 504466 | HEK293T ELG1-luciferase reporter, luminescence, 16 h | 1.3% of 330,000 active | Potency, µM (doses to about 46 µM), actives largely listed as activators; further: nearly all actives have a fitted effect of over 60% in size
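Genotoxic stress is detected as increased luminescence from luciferase-tagged ELG1 in HEK293T cells, measured with ONE-Glo after a 16 hr treatment at 37 °C.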
NPC1 prom act: NPC1 promoter activation. 2.4% of 320,000 active. Huh7 NPC1 promoter luciferase reporter, 24 h. AID 485313. Potency, µM (highest dose often 9.22 µM), actives largely listed as activators; further: nearly all actives have a fitted effect of over 60% in size
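Luminescence from an NPC1 promoter-driven luciferase reporter in stably transfected Huh7 cells was measured after 24 h compound treatment at 37 °C, followed by 10 min ambient incubation with luciferase detection reagent.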
SMN2 splice enh: increases expression of the SMN2 splice variant; HEK293 SMN2-luciferase splicing reporter, luminescence, 30-36 h; Potency, µM (top dose mostly 46.1 µM), usual class: activators; 2.8% of 210,000 active; AID 1458; further: nearly all actives have a fitted effect of over 55% in size
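HEK293 cells carry an SMN2 minigene-luciferase reporter in which exon 7 inclusion puts luciferase in frame. Cells were seeded at 2000 cells/well, attached for 10-12 hours, then exposed to compounds for 30-36 hours at 37C before ONE-Glo luminescence.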
FLuc modulator: inhibits or activates purified firefly luciferase, miR-21 counter-screen; P08659; 6.9% of 360,000 active; Potency, µM (titrated, usually from 57.5 µM), usual class: inhibitors; AID 588342; purified FLuc, Km substrates, luminescence inhibition; further: nearly all actives have a fitted effect of over 55% in size
Target sequence (P08659 whole entry, looked up): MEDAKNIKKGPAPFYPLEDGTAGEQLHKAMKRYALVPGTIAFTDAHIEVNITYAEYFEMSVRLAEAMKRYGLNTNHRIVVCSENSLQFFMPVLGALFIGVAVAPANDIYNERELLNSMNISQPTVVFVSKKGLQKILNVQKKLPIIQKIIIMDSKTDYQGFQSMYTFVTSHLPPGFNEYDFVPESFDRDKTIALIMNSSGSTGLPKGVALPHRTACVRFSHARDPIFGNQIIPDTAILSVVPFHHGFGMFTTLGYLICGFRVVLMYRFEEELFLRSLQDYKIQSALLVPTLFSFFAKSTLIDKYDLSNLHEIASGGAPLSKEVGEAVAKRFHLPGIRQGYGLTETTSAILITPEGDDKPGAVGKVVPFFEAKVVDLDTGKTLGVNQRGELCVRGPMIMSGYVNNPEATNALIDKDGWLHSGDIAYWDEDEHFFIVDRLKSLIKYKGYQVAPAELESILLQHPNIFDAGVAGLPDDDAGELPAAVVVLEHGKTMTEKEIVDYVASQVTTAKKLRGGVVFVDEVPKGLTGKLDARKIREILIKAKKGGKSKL
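Purified P. pyralis luciferase, 10 nM final, with Km-level 10 uM D-luciferin and 10 uM ATP in 50 mM Tris acetate pH 7.5, 10 mM Mg acetate, 0.01% Tween-20, 0.05% BSA; 6-point qHTS titration about 60 µM downward; luminescence read.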
Rab9 prom act: activators of Rab9 promoter. 2.8% of 320,000 active. Potency, µM (highest dose often 9.22 µM), most hits filed as activators. Huh7 Rab9 promoter-luciferase reporter, luminescence, 24 h. AID 485297; further: nearly all actives have a fitted effect of over 60% in size
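Using Huh7 cells stably transfected with Rab9 promoter–luciferase, compounds were incubated 24 h at 37 °C, 5% CO2; luciferase luminescence was read 10 min after reagent addition.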
Each line names hits and unclear results; the compound was inactive in the other large screens. In the library only some 9.4% were active in any assay of this set; here they are far more common. The call rests on the fitted dose curve; in most records, active means well fitted curve in the direction sought with a large enough effect; inconclusive means small, poorly fitted or top-dose-only effect, or another doubt; inactive means no such curve, though single readings can be large; an effect the other way counts as inactive or inconclusive.

CCn1ccc(C(=O)Nc2ccc(N(C)C(C)=O)cc2)n1	ELG1 DNA repair inconclusive, ELG1 genotox inconclusive, FLuc modulator inconclusive, Rab9 prom act inconclusive
Cc1ccc(/C=C2/NC(=O)N(Cc3ccccc3)C2=O)o1	none
C/C(N)=C(/C#N)C(=O)CSc1nnc(Nc2ccccc2)s1	ELG1 DNA repair inconclusive, ELG1 genotox inconclusive, NPC1 prom act inconclusive, SMN2 splice enh 11.2µM, FLuc modulator 21.3µM, Rab9 prom act 2µM
O=C(Nc1sc2c(c1C(=O)O)CCCC2)c1ccc(F)cc1	ELG1 DNA repair inconclusive, FLuc modulator 15µM, Rab9 prom act inconclusive (no result: SMN2 splice enh)
Cc1ccnc(NC(=O)c2ccc3c(c2)S(=O)(=O)c2ccccc2C3=O)c1	ELG1 DNA repair inconclusive, NPC1 prom act inconclusive, FLuc modulator 15µM (no result: SMN2 splice enh)
CC(C)(C)c1ccc(-c2nc(S(=O)(=O)c3ccccc3)c(N3CCOCC3)o2)cc1	none (no result: ELG1 DNA repair, ELG1 genotox, NPC1 prom act, Rab9 prom act)
COC(=O)[C@@H](Cc1c[nH]c2ccccc12)NC(=O)c1cc(=O)[nH]c2ccccc12	ELG1 DNA repair inconclusive (no result: SMN2 splice enh)
O=C(N/N=C/C(Cl)=C/c1ccccc1)c1cnccn1	ELG1 DNA repair inconclusive, FLuc modulator 12µM
COc1ccc(NC(=O)c2cn3c4c(ccc(Cl)c4c2=O)OC(C)C3)cc1OC (stereo not drawn)	none (no result: ELG1 DNA repair, ELG1 genotox, NPC1 prom act, SMN2 splice enh, Rab9 prom act)
O=C(Nc1ccccc1)Nc1nnc(-c2cccs2)s1	ELG1 DNA repair inconclusive, NPC1 prom act inconclusive, SMN2 splice enh inconclusive, Rab9 prom act inconclusive
c1ccc(C2=Nn3c(nnc3-c3ccncc3)SC2)cc1	ELG1 DNA repair 8.2µM
O=C(Nc1ccc(-c2nc3ccccc3o2)cc1)C1CCCO1 (stereo not drawn)	ELG1 DNA repair inconclusive, ELG1 genotox inconclusive, NPC1 prom act 0.32µM, SMN2 splice enh 7.9µM, FLuc modulator 1.3µM, Rab9 prom act 0.45µM
COc1cccc(Cc2nc3ccccc3nc2SCC(=O)NCc2ccc(C)cc2)c1	none (no result: ELG1 DNA repair, ELG1 genotox, NPC1 prom act, SMN2 splice enh, Rab9 prom act)
Cc1ccc(O)c(-c2n[nH]c3c2C(c2ccc(F)cc2)N(Cc2ccco2)C3=O)c1 (stereo not drawn)	none (no result: ELG1 DNA repair, ELG1 genotox, NPC1 prom act, Rab9 prom act)
O=C(O)/C(=C\c1ccccc1)Cc1ccccc1	none (no result: ELG1 DNA repair, ELG1 genotox, NPC1 prom act, FLuc modulator, Rab9 prom act)
CC(=O)Nc1nonc1-c1nnc(SCC(=O)Nc2cc(C)ccc2C)n1-c1ccccc1	none (no result: ELG1 DNA repair, ELG1 genotox, NPC1 prom act, SMN2 splice enh, Rab9 prom act)
Cc1ccc2cc(CN(CCN(C)C)C(=S)Nc3ccccc3)c(=O)[nH]c2c1C	ELG1 DNA repair 9.2µM (no result: SMN2 splice enh)
Fc1ccc(C2=Nn3c(nnc3-c3n[nH]c4c3CCC4)SC2)cc1	ELG1 DNA repair inconclusive, ELG1 genotox 18.4µM, SMN2 splice enh 20µM
O=C(Nc1cccc(-c2nc3ccccc3s2)c1)c1cc(-n2cnnc2)ccc1Cl	ELG1 DNA repair inconclusive, FLuc modulator 6.7µM (no result: SMN2 splice enh)
COC(=O)c1ccc(NC(=O)CCn2cccn2)cc1	none (no result: ELG1 DNA repair, ELG1 genotox, NPC1 prom act, SMN2 splice enh, Rab9 prom act)
CCCCn1ccnc1C(=O)c1cccc(S(=O)(=O)N2CC(C)CC(C)C2)c1 (stereo not drawn)	ELG1 DNA repair 21µM
CC(=O)Nc1ccc(NC(=O)c2cc(-n3cnnc3)ccc2Cl)cc1	none
COc1cc2c(cc1OC)CN(C(=O)/C=C/c1ccccc1[N+](=O)[O-])CC2	ELG1 DNA repair 13µM (no result: SMN2 splice enh)
Cc1noc(Cn2c(=O)c3ccccc3n(CC(=O)Nc3ccc(C(C)C)cc3)c2=O)n1	none (no result: ELG1 DNA repair, ELG1 genotox, NPC1 prom act, SMN2 splice enh, Rab9 prom act)
COc1ccc(-c2csc(NC(=O)C3CCCO3)n2)cc1 (stereo not drawn)	ELG1 genotox inconclusive, NPC1 prom act inconclusive, FLuc modulator 21.3µM, Rab9 prom act 3.98µM
CC(NC(=O)Nc1nnc(C(F)(F)F)s1)(C(F)(F)F)C(F)(F)F	ELG1 DNA repair 5.2µM
Cc1ccc2nc(-c3ccsc3)c(Nc3ccc(Cl)cc3)n2c1	none (no result: ELG1 DNA repair, ELG1 genotox, NPC1 prom act, Rab9 prom act)
O=C(N/N=C/c1cn(-c2cccs2)nc1-c1ccccc1)c1ccc(O)cc1	ELG1 DNA repair inconclusive, SMN2 splice enh inconclusive, FLuc modulator 4.3µM
Cc1cc(C(=O)O)ccc1-c1ccc(CO)o1	ELG1 DNA repair inconclusive, FLuc modulator 27µM
CNS(=O)(=O)c1cccc(C(=O)OCC(=O)c2cc(C)n(-c3ccc4c(c3)OCO4)c2C)c1	FLuc modulator inconclusive
c1ccc(C2=Nn3c(nnc3-c3cccnc3)SC2)cc1	ELG1 DNA repair inconclusive
N#Cc1nc(-c2ccc(Cl)cc2)oc1NCC1CCCO1 (stereo not drawn)	ELG1 DNA repair inconclusive, ELG1 genotox inconclusive, SMN2 splice enh inconclusive, FLuc modulator 21µM, Rab9 prom act inconclusive
COc1cccc(C(=O)NC(=O)Nc2cc(C)[nH]n2)c1	ELG1 DNA repair inconclusive, ELG1 genotox inconclusive, NPC1 prom act 2µM, FLuc modulator 9.53µM, Rab9 prom act 1.58µM (no result: SMN2 splice enh)
